Data from PubChem BioAssay (Tox21).
Where “and” joins values, the source holds several entries; their conditions need not be identical. Equal entries are not always repeated. Results filed as inconclusive are left out. A call without a number means that no potency is given here. Calls of active or inactive are those of the source. Unless noted, calls come from the whole dose curve; as a rule, active = well fitted curve in the direction sought with a large enough effect in the repeat runs; inconclusive = weak or mixed curves; inactive = no such curve, though single readings can be large; an effect the other way counts as inactive or inconclusive.

What was measured:
[1] = qHTS assay to identify small molecule agonists of the RXR signaling pathway - cell viability counter screen (AID 1159529); note: nearly all actives have a fitted effect of over 50% in size; note: potency is the fitted concentration of half-maximal effect
How it was run: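 RXR-alpha-UAS-bla HEK 293T cells in medium with 2% charcoal-stripped FBS were preincubated 5 hr, then exposed to compounds for 16 hr at 37 C. Viability was read as CellTiter-Glo luminescence after 30 min at room temperature.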

[2] = qHTS assay to identify small molecule antagonists of the retinoid acid receptor (RAR) signaling pathway - cell viability counter screen (AID 1159551); note: nearly all actives have a fitted effect of over 35% in size; note: potency is the fitted concentration of half-maximal effect
How it was run: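 ATP-based viability, C3RL4 cells, 6 h at 37 C with 1 uM final retinol co-added after compound; luminescence read 30 min post CellTiter-Glo, RT.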

[3] = qHTS assay to identify small molecule antagonists of the retinoic acid receptor (RAR) signaling pathway (AID 1159552; note: nearly all actives have a fitted effect of over 50% in size; note: potency is the fitted concentration of half-maximal effect)
How it was run: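 RARE-luc C3RL4 cells; cpds + 1 uM (final) retinol, 6 hr, 37 C/5% CO2; luciferase reagent, 30 min RT, luminescence readout. Inhibitors of retinol-driven signal scored.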

[4] = qHTS assay to identify small molecule agonists of the retinoic acid receptor (RAR) signaling pathway (AID 1159553)
How it was run: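 Quantitative high-throughput format: the Tox21 10K library was tested on C3RL4 RARE-luciferase cells for 6 hr at 37 C and 5% CO2, with luminescence measured after a 30 min room-temperature reagent step.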

[5] = qHTS assay to identify small molecule antagonists of the estrogen related receptor (ERR) signaling pathway from Tox21 library - cell viability counter screen (AID 1224834); note: nearly all actives have a fitted effect of over 30% in size; note: potency is the fitted concentration of half-maximal effect
How it was run: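 Compounds in DMSO were pinned onto ERR cells that had been incubated for 6 h, and the plates were held at 37 C for 17.5 h. CellTiter-Fluor reagent was then added and fluorescence was measured after 30 min.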

[6] = molecular target: Luciferin 4-monooxygenase (Photinus pyralis) (UniProt P08659); assay: qHTS assay to identify small molecule inhibitors of firefly luciferase (AID 1224835); note: nearly all actives have a fitted effect of over 25% in size; note: potency is the fitted concentration of half-maximal effect
Chain of Luciferin 4-monooxygenase (Photinus pyralis) (P08659 whole entry, looked up): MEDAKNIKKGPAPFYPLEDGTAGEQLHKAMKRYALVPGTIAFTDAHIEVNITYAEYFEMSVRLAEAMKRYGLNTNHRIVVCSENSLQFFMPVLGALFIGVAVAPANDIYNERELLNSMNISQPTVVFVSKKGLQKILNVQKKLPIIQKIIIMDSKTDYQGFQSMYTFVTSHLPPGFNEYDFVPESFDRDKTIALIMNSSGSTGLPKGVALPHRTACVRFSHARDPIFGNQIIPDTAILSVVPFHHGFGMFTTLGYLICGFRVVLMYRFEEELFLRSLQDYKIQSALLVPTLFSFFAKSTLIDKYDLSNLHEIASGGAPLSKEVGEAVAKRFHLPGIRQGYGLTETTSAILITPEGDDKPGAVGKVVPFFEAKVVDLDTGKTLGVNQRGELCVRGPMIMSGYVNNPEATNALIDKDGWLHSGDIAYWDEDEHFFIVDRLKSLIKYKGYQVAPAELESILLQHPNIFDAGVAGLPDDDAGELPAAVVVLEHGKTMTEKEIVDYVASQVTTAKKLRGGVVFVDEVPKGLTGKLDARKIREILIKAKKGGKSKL
How it was run: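 Biochemical qHTS: compounds run as interplate titrations against purified firefly enzyme, with D-luciferin and ATP each at its KM concentration. Light output recorded by CCD imaging.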

[7] = qHTS assay to identify small molecule antagonists of the constitutive androstane receptor (CAR) signaling pathway - cell viability counter screen (AID 1224837); note: nearly all actives have a fitted effect of over 45% in size; note: potency is the fitted concentration of half-maximal effect
How it was run: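 Cells are seeded, rested 4 hr at 37 C/5% CO2, dosed with compound (15-point series) and 50 nM CITCO, incubated a further 23 hr, and then CellTiter-Fluor reagent is added before fluorescence is read. The line is HepG2 with stable hCAR and CYP2B6-2.2kb.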

[8] = molecular target: Nuclear receptor subfamily 1 group I member 3 (Homo sapiens) (UniProt Q14994); assay: qHTS assay to identify small molecule antagonists of the constitutive androstane receptor (CAR) signaling pathway (AID 1224838); note: nearly all actives have a fitted effect of over 40% in size
Chain of Nuclear receptor subfamily 1 group I member 3 (Homo sapiens) (Q14994 whole entry, looked up): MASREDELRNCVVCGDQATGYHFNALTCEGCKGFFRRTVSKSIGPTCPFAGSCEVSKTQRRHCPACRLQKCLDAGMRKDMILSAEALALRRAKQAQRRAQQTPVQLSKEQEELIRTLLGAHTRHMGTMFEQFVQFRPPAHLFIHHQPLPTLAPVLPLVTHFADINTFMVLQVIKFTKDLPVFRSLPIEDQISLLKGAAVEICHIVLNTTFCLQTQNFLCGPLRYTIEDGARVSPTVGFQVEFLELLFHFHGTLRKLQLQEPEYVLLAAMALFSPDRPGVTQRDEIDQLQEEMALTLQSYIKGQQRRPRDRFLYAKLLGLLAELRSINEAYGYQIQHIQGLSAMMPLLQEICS
How it was run: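 Luminescence from a CYP2B6-2.2kb promoter reporter in hCAR-expressing HepG2 cells reflects CAR signaling. Cells received compounds at 15 concentrations and 50 nM CITCO (final), then incubated 24 h at 37 C/5% CO2.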

[9] = molecular target: Nuclear receptor subfamily 1 group I member 3 (Homo sapiens) (UniProt Q14994); assay: qHTS assay to identify small molecule agonists of the constitutive androstane receptor (CAR) signaling pathway (AID 1224839); note: nearly all actives have a fitted effect of over 15% in size; note: potency is the fitted concentration of half-maximal effect
How it was run: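 HepG2 cells stably expressing hCAR and a CYP2B6-2.2kb luciferase reporter were treated with compounds at 15 concentrations plus 0.75 uM PK11195 (final) for 24 h at 37 C; luminescence was read after ONE-Glo addition.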

[10] = qHTS assay to identify small molecule antagonists of the estrogen related receptor signaling pathway with the pleiotropic PPARgamma coactivator (PGC) from Tox21 10K library (AID 1224841; call rule not given here; note: series mostly up to about 92 µM; actives are mostly falling curves and most rising ones were filed inactive; nearly all actives have a fitted effect of over 50% in size)
How it was run: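 Cells stably carrying the PGC/ERR reporter, seeded at 2,000 per well, received pin-transferred compounds 6 h post-plating. Exposure lasted 18 h at 37 C. Signal: One-Glo luminescence.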

[11] = qHTS assay to identify small molecule agonists of the estrogen related receptor signaling pathway with the pleiotropic PPARgamma coactivator (PGC) from Tox21 10K library (AID 1224842); note: nearly all actives have a fitted effect of over 15% in size; note: potency is the fitted concentration of half-maximal effect
How it was run: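 PGC/ERR reporter cell line, 2,000 cells per well, incubated 6 h at 37 C before 23 nL compound in DMSO was added. After 18 h at 37 C, One-Glo luminescence read following 30 min at room temperature.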

[12] = qHTS assay to identify small molecule agonists of the constitutive androstane receptor (CAR) signaling pathway - cell viability counter screen (AID 1224836); note: nearly all actives have a fitted effect of over 45% in size; note: potency is the fitted concentration of half-maximal effect
How it was run: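 HepG2 cells stably carrying hCAR and a CYP2B6-2.2kb reporter were plated 4 h, then given compounds at 15 concentrations plus PK11195 (final 0.75 uM). After 23 h at 37 C, viability was read by CellTiter-Fluor fluorescence.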

[13] = qHTS assay to identify small molecule antagonists of the estrogen related receptor signaling pathway with the pleiotropic PPARgamma coactivator (PGC) from Tox21 10K library - cell viability counter screen (AID 1224840; active = well fitted cell-killing curve with a large enough effect in the repeat runs, not every such curve was filed as active; note: nearly all actives have a fitted effect of over 40% in size; note: potency is the fitted concentration of half-maximal effect)
How it was run: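 Cell viability is measured by CellTiter-Fluor fluorescence in PGC/ERR cells that receive compounds after a 6-hour attachment period and are then incubated 17.5 hours at 37 C.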

[14] = molecular target: Thyrotropin receptor (Homo sapiens) (UniProt P16473); assay: qHTS assay to identify small molecule agonists of the thyroid stimulating hormone receptor (TSHR) signaling pathway (AID 1224843; calls by dose curve; note: nearly all actives have a fitted effect of over 45% in size)
Chain of Thyrotropin receptor (Homo sapiens) (P16473 whole entry, looked up): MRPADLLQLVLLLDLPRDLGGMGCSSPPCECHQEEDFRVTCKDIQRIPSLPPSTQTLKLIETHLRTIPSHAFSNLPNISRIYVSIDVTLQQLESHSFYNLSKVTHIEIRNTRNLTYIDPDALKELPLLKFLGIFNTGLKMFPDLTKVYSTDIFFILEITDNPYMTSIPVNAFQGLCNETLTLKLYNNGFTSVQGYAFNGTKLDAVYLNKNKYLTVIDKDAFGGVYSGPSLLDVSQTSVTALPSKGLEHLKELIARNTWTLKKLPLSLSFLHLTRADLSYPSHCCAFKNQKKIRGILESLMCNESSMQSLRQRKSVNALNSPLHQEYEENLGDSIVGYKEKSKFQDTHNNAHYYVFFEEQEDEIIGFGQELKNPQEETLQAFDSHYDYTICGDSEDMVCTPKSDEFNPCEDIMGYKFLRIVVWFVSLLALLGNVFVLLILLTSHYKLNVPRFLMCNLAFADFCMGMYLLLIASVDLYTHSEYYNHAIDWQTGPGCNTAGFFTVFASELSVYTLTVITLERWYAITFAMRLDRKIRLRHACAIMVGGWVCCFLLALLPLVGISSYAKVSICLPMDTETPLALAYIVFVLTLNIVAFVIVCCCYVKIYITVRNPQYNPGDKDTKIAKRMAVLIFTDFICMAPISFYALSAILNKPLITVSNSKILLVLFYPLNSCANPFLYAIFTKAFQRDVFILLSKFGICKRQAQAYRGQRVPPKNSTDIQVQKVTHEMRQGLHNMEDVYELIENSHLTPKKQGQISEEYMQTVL
How it was run: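 HEK293/TSHR, 800 cells/well; cpd 30 min RT; add cAMP-d2 + anti-cAMP-cryptate, 1 h RT; fluorescence read on plate reader. 15-pt titration, n=3.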

Row | SMILES | Potency [1] | Potency [2] | Potency [3] | Potency [4] | Potency [5] | Potency [6] | Potency [7] | Potency [8] | Potency [9] | Potency [10] | Potency [11] | Potency [12] | Potency [13] | Potency [14]
1 | Cc1nc2ccccc2c(=O)n1-c1ccccc1Cl | inactive | inactive | inactive | inactive | 21.2 µM (active) | inactive | 16.9 µM (active) | inactive | inactive | inactive | inactive | – | – | –
2 | C[CH2][Hg][S]c1ccccc1C(=O)O | 1.23 µM (active) and 1.51 µM (active) | 13.7 µM (active) and 18.8 µM (active) | 1.93 µM (active) and 2.66 µM (active) | – | 6.86 µM (active) and 9.44 µM (active) | – | 12.2 µM (active) and 7.5 µM (active) | – | inactive | inactive | 1.22 µM (active) and 2.37 µM (active) | 19.3 µM (active) and 11.9 µM (active) | 4.33 µM (active) and 11.9 µM (active) | inactive
3 | C=C(Cl)Cl | inactive | inactive | – | inactive | inactive | inactive | inactive | inactive | inactive | inactive | inactive | inactive | inactive | inactive
4 | CCC[N+](CCC)(CCC)CCC | inactive | inactive | – | inactive | inactive | inactive | inactive | – | inactive | – | inactive | inactive | inactive | –
5 | Cc1ncc(C[n+]2csc(CCO)c2C)c(N)n1 | inactive | inactive | inactive | inactive | inactive | – | inactive | inactive | inactive | – | – | inactive | inactive | inactive
6 | CON(C)C(=O)Nc1ccc(Cl)cc1 | inactive | inactive | inactive | – | inactive | inactive | inactive | – | – | – | – | inactive | inactive | inactive
7 | O=C(NC(=O)c1cc(F)c(F)cc1Cl)Nc1cc(F)ccc1N1CCC(C(=O)O)CC1 | inactive | inactive | inactive | inactive | inactive | inactive | inactive | – | – | – | – | inactive | inactive | inactive
8 | C[N+](C)(C)CC1CO1 (stereo not drawn) | inactive | inactive | inactive | inactive | inactive | inactive | inactive | – | – | – | – | inactive | inactive | inactive
9 | CCCCC(CC)COC(=O)c1c(Br)c(Br)c(Br)c(Br)c1C(=O)OCC(CC)CCCC (stereo not drawn) | inactive | inactive | – | inactive | inactive | inactive | inactive | inactive | inactive | – | – | inactive | inactive | –
10 | COc1cc(CC(C)N)c(OC)cc1Br (stereo not drawn) | inactive | inactive | inactive | – | – | inactive | – | – | – | – | inactive | inactive | – | inactive
11 | O=C(N/N=C/c1ccc([N+](=O)[O-])o1)c1cc([N+](=O)[O-])cc([N+](=O)[O-])c1O | inactive | inactive | inactive | – | 11.9 µM (active) | 21.9 µM (active) | 10.6 µM (active) | inactive | 15 µM (active) | – | – | 11.9 µM (active) | 11.9 µM (active) | inactive
12 | CCOP(=O)(O)C(N)=O | inactive | inactive | – | inactive | inactive | inactive | inactive | inactive | – | – | – | inactive | inactive | inactive
13 | CN(C1CCCCC1)C1CCCCC1 | inactive | inactive | inactive | – | inactive | inactive | inactive | inactive | inactive | – | – | inactive | inactive | inactive
14 | O=C(N[C@H]1CN2CCC1CC2)c1ccc2c(c1)OCCO2 | inactive | inactive | inactive | inactive | inactive | inactive | inactive | inactive | – | inactive | inactive | – | inactive | inactive
15 | C#CC(O)(C=CCl)CC (stereo not drawn) | inactive | inactive | inactive | inactive | inactive | inactive | inactive | – | – | – | – | inactive | inactive | inactive
16 | CCCN(CCC)C(=O)Cc1c(-c2ccc(Cl)cc2)nc2ccc(Cl)cn12 | inactive | inactive | inactive | inactive | – | – | inactive | – | – | – | – | inactive | inactive | inactive
17 | C=CCN1C[C@H](C)N([C@H](c2ccc(C(=O)N(CC)CC)cc2)c2cccc(OC)c2)C[C@H]1C | inactive | inactive | inactive | inactive | inactive | inactive | – | – | inactive | – | inactive | – | inactive | inactive
18 | O=C(Cc1ccccc1)OCCc1ccccc1 | inactive | inactive | inactive | – | inactive | 35.6 µM (active) | inactive | – | – | inactive | inactive | inactive | inactive | –
19 | FC(Cl)(Cl)C(F)(Cl)Cl | inactive | inactive | inactive | inactive | inactive | inactive | inactive | – | – | – | – | inactive | inactive | inactive
20 | CCCCCl | inactive | inactive | inactive | inactive | inactive | inactive | inactive | – | – | inactive | inactive | inactive | inactive | inactive
21 | Cc1cnc(C2=NC(C)(C(C)C)C(=O)N2)c(C(=O)O)c1 (stereo not drawn) | inactive | inactive | inactive | inactive | inactive | inactive | inactive | – | – | – | – | inactive | inactive | inactive
22 | NP(N)(=O)NC(=O)c1ccc(F)cc1 | inactive | inactive | inactive | inactive | inactive | inactive | inactive | – | – | inactive | inactive | inactive | inactive | inactive
23 | COC(=O)C1(O)c2ccccc2-c2ccccc21 | inactive | inactive | inactive | inactive | inactive | inactive | inactive | – | – | – | – | inactive | inactive | inactive
